Assay outcomes deposited in PubChem by Sanford-Burnham Center for Chemical Genomics.
TROY NFkB inh – blocks TROY-dependent signaling in reporter cells | Q293 LMP1-TROYcd NF-kB luciferase reporter, 4 h | inhibition, % at 10 µM | 360,000 tested, 0.98% active | AID 1347056;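 active = compounds whose plate-normalised and pattern-corrected inhibition of the luciferase reporter signal at the single screening dose is 50% or more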
Peg3 promoter – inhibitors of Peg3 promoter; HeLa PEG-Prom luciferase reporter, luminescence, overnight; inhibition, % at 20 µM; 360,000 tested, 1.7% active;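 active = inhibition of at least 50% at 20 µM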
KKLEB tox – reduces viability of KKLEB cystic fibrosis airway cells; activity change (cytotoxicity), % at 5 µM; 360,000 tested, 0.36% active; KKLEB CF airway cells viability, ATPlite luminescence, overnight; stronger effect = lower value; cells stimulated with P. aeruginosa culture filtrate;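 active = corrected activity change at or below -50% at 5 µM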
CF NFkB block – blocks PAF-induced NF-kB reporter in cystic fibrosis cells; 360,000 tested, 0.86% active; AID 588850; KKLEB NF-kB-GFP reporter, GFP fluorescence overnight; inhibition, % at 5 µM;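 active = at least 50% inhibition at 5 µM, scaled per plate between neutral and stimulator controls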;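 note: PAF is a Pseudomonas aeruginosa culture filtrate used as stimulus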
TWEAK Fn14 block – TWEAK-Fn14 signaling inhibition. inhibition, % at 10 µM. 360,000 tested, 2% active. TWEAK-stimulated Fn14 reporter cells, luciferase luminescence, 8 h; in the data active = inhibition above about 50%
HIF-2a block – inhibitors of HIF-2a. 786-0 RCC cells HIF-2a reporter, luciferase luminescence, overnight. inhibition, % at 18.8 µM. 360,000 tested, 0.72% active;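 active = inhibition of the luminescence signal of 40% or more relative to plate controls, in a single-dose primary screen at 18.75 µM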
CF NFkB conf – confirmation of cystic fibrosis induced NF-kB inhibitors; shares compounds with CF NFkB block; KKLEB CF airway cells, PAF-induced NF-kB-GFP fluorescence, overnight; inhibition, % at 5 µM; 1,300 tested, 64% active; in the data active = inhibition above about 40%;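 note: stimulus PAF is a Pseudomonas aeruginosa filtrate and not platelet activating factor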
Of the large screens only hits and unclear results are named; the others gave an inactive call (follow-up assays come after a bar, where shown). Most compounds without a hit are left out; they make up all but 4% or so of the library.

CCC(C)(C)NC(=O)c1ccc(Sc2nncn2C)c([N+](=O)[O-])c1	none
Cc1ccc2c(c1)C(=O)C(=O)N2Cc1ccc(Br)cc1	CF NFkB block 61.5 | CF NFkB conf 80.8
CN(c1cccc(Cl)c1)S(=O)(=O)c1cccc(C(=O)Nc2nc3ccccc3[nH]2)c1	Peg3 promoter 75.9, CF NFkB block 80.4, TWEAK Fn14 block 74.3 | CF NFkB conf 47.0
CN(C)c1ccc(/C=C/C(=O)c2ccc(O)cc2)cc1	none
CCOc1ccc(-n2c(C)c(C(C)=O)c3cc(O)ccc32)cc1	CF NFkB block 57.0, TWEAK Fn14 block 64.4 | CF NFkB conf 84.1
CC(=O)OCCCNc1cc(SCc2ccco2)c2nonc2c1[N+](=O)[O-]	none
CC(=O)c1cccc(Nc2nc(-c3cccc([N+](=O)[O-])c3)cs2)c1	none
O=C(NCc1ccccc1)C1=C[C@H](c2csc3ccccc23)C[C@H](OCc2ccc(CO)cc2)O1	CF NFkB block 52.9 | CF NFkB conf 59.6
Cc1cc(N2CCN(Cc3nc(-c4ccc(Cl)cc4)oc3C)CC2)cc(C)n1	none
O=c1cc(C(F)(F)F)[nH]c2c(C(F)(F)F)cccc12	TROY NFkB inh 57.8, CF NFkB block 56.7, TWEAK Fn14 block 61.1 | CF NFkB conf inactive
CNc1nc(Nc2ccc(C)c(Cl)c2)c2cnn(C)c2n1	none
CCC1(O)CC2CN(CCc3c([nH]c4ccccc34)C(C(=O)OC)(c3cc4c(cc3OC)N(C=O)C3C(O)(C(=O)OC)C(OC(C)=O)C5(CC)C=CCN6CCC43C65)C2)C1 (stereo not given)	CF NFkB block 58.5 | CF NFkB conf 92.0
CCCc1nc(Cl)c(C#N)c2c1CCCC2	CF NFkB block 68.3 | CF NFkB conf 75.9
CCC1(c2ccccc2)NC(=O)N(CC(=O)N(CC(=O)Nc2ccccc2C(F)(F)F)Cc2ccco2)C1=O (stereo not given)	none
CCOC(=O)C1(C)CCCN(C(=O)c2cccs2)C1 (stereo not given)	none
CCCN(CC)c1ncnc2[nH]ncc12	CF NFkB block 81.3, TWEAK Fn14 block 66.7 | CF NFkB conf 63.5
COc1cc(C2Nc3ccccc3C(=O)N2c2ccccc2OC)ccc1O (stereo not given)	none
Cc1cccc(NC(=O)c2c([N+](=O)[O-])cnn2C)c1	none
Cc1cc(C(=O)CCC(=O)NCc2ccccc2F)c(C)s1	none
CCN(CC)S(=O)(=O)c1ccc(NC(=O)Nc2cccc(C(F)(F)F)c2)cc1	TROY NFkB inh 57.6, Peg3 promoter 52.1, CF NFkB block 61.1, TWEAK Fn14 block 76.4 | CF NFkB conf 81.4
O=C(N=C1c2ccccc2CN1c1cccc(Cl)c1)c1cccnc1	none
CCOc1cc2c(cc1O)C(=NOC)CC1C2CCC2(C)C(O)CCC12 (stereo not given)	CF NFkB block 51.5 | CF NFkB conf 75.7
O=C1C=C(NC2=CC3OC(c4ccccc4)OCC3OC2=O)CCC1 (stereo not given)	CF NFkB block 71.4, TWEAK Fn14 block 70.6 | CF NFkB conf 47.0
COc1ccccc1N1CCN(C(=O)CCn2c(=O)[nH]c3ccccc3c2=O)CC1	none
Fc1ccc(-n2cc(-c3ccccc3)c3c(N4CCOCC4)ncnc32)cc1	Peg3 promoter 54.3, CF NFkB block 85.8 | CF NFkB conf 104.2
Cc1ccc(NC(=O)c2nc[nH]c2C(=O)NCCCNC(=O)c2[nH]cnc2C(=O)Nc2ccc(C)cc2)cc1	Peg3 promoter 83.8, CF NFkB block 52.4 | CF NFkB conf 78.7
N#CCCn1nc(-c2ccccc2)c2ccccc2c1=O	none
N#C/C(=C\c1ccc(F)c(F)c1)C(=O)NC1CCCCC1	CF NFkB block 51.5 | CF NFkB conf inactive
O=C1/C(=C/C=C/c2ccccc2)Oc2c1ccc(O)c2CN1CCN(CCO)CC1	none
O=C(c1cc(F)c(F)cc1Cl)N1CCN(S(=O)(=O)c2cccs2)CC1	none
COc1cccc(CN(C)C(=O)c2cccc(NC(=O)CC3SC(N4CCCCC4)=NC3=O)c2)c1OC (stereo not given)	none
CCOc1ccc(CCNC(=O)COC(=O)c2cc(OC)c(OC)cc2[N+](=O)[O-])cc1OCC	none
O=C1NC(c2cccc3ccccc23)Nc2ccc(Cl)cc21 (stereo not given)	CF NFkB block 51.9 | CF NFkB conf 84.0
COc1cc(C(=O)Nc2nnc(-c3sccc3C)s2)cc(OC)c1OC	CF NFkB block 53.6 | CF NFkB conf 59.2
CC(=O)c1c(C)n(-c2ccc(C)cc2C)c2ccc(O)cc12	CF NFkB block 64.8, TWEAK Fn14 block 57.6 | CF NFkB conf 68.5
Cn1cnnc1Sc1ccc(/C=C/C(=O)c2ccc(O)cc2)cc1[N+](=O)[O-]	Peg3 promoter 109.7, CF NFkB block 59.1, TWEAK Fn14 block 90.2 | CF NFkB conf inactive
COCc1cc(S(=O)c2ccc(Cl)cc2)nc(C)n1 (stereo not given)	CF NFkB block 87.2, TWEAK Fn14 block 63.8 | CF NFkB conf 82.8
COc1ccc(-n2nnnc2S(=O)(=O)Cc2ccc(C(=O)O)cc2)cc1	CF NFkB block 89.4 | CF NFkB conf 90.6
COc1cc(Cl)ccc1NC(=S)N(CCN(C)C)C(C)c1ccncc1 (stereo not given)	none
CN1CCC(OC(=O)c2cc3cc(Cl)cc(Cl)c3oc2=O)CC1	CF NFkB block 54.5, TWEAK Fn14 block 77.3 | CF NFkB conf 81.9
O=C(Cc1cccc2ccccc12)Nc1ccc(OC(F)F)c(Cl)c1	none
CC1CCN(CC2C(=O)O[C@@H]3C[C@@]4(C)CCC[C@H](C)C4=C[C@H]23)CC(C)(C)C1 (stereo not given in full)	CF NFkB block 83.5, TWEAK Fn14 block 55.1 | CF NFkB conf inactive
CCc1nc(Cl)c(C#N)c2c1CSC(C)(C)C2	CF NFkB block 57.5 | CF NFkB conf 42.1
COC(=O)N1C(=O)[C@@](c2ccccc2)(C2CCCCC2)N1C(=O)OC	Peg3 promoter 83.7, CF NFkB block 66.2, TWEAK Fn14 block 73.5 | CF NFkB conf 48.7
O=C(Nc1ccc(Oc2ccccc2)cc1)c1ccc2sc([C@H]3C[C@H](O)[C@@H](CO)O3)nc2c1	TROY NFkB inh 51.7, CF NFkB block 53.5, TWEAK Fn14 block 95.4 | CF NFkB conf 45.7
O=C(OCC(=O)N1CCCC1=O)c1nc(Cl)c(Cl)c(Cl)c1Cl	TROY NFkB inh 55.9, Peg3 promoter 82.1, CF NFkB block 60.2, TWEAK Fn14 block 90.8 | CF NFkB conf inactive
